# Experimental data: article PMC4336329 (PLoS ONE, 2015)
# About 2,200 (0.71%) of roughly 310,000 compounds showed an effect of 50% or more. Effects have a minus sign here. The entries come from a sample that favours strong results as a whole.
# Biological target: human ether-à-go-go-related gene (hERG) potassium channel (human, UniProt Q12809)
# Assay: primary screen, population patch clamp on CHO cells stably expressing hERG; higher = less effect of the substance
# Experimental: Briefly, Chinese hamster ovary (CHO) cells stably expressing the hERG channel were dislodged from tissue culture flasks and dispensed into PPC plates. […] During the recording, background leak currents were estimated by a 100 ms step to -80 mV from an initial holding potential of -70 mV and subtracted from the subsequent current measurement. The campaign was conducted in two phases using slight differences in recording protocol. In the first phase, the initial voltage pulse used a 100 ms step to -30 mV from a holding potential of -70 mV, a 2 s conditioning step to +25 mV, and a 2 s test step to -30 mV. During the second phase of the screen, the potential during the conditioning step was raised to +45 mV. In both phases of the campaign, a secondary voltage pulse was applied using the same parameters as the second phase initial pulse. The initial and secondary pulses were applied in the absence of compound, and upon application of 1 μM and 10 μM test concentrations. Small molecule effects on hERG current density were quantified by […].
# Chain of human ether-à-go-go-related gene (hERG) potassium channel (Q12809 whole entry, looked up): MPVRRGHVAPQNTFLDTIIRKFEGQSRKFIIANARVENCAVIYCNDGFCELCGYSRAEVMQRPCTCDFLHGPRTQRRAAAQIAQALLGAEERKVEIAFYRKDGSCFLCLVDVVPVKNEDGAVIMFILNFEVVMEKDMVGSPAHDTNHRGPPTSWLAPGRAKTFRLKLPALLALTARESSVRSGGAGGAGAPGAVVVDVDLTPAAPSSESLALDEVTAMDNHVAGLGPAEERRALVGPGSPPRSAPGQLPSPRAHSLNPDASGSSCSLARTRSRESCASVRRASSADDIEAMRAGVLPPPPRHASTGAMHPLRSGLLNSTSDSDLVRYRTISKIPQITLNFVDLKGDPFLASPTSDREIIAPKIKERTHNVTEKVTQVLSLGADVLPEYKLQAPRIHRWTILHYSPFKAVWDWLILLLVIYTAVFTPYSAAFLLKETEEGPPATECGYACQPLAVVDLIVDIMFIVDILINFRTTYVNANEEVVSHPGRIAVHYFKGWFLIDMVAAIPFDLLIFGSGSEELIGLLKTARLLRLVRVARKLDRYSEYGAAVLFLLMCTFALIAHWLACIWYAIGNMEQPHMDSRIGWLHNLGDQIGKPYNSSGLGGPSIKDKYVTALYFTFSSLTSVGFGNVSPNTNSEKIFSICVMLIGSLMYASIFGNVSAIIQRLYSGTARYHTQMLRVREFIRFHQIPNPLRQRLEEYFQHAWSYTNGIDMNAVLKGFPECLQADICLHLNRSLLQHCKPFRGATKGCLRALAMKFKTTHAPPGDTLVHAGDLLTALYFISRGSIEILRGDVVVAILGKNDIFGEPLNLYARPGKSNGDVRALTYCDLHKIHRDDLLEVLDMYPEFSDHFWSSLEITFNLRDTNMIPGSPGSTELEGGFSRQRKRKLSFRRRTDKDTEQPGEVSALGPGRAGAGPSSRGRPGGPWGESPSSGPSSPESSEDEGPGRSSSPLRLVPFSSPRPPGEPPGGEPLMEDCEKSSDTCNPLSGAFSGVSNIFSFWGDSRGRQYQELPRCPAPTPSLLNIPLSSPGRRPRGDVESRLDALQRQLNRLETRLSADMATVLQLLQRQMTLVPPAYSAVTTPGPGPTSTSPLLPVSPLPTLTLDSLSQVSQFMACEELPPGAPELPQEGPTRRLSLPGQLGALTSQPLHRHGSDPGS
row,Compound,"hERG current change (%, negative = inhibition) at 1uM"
1,COc1ccc(OCC(O)Cn2c(=N)n(CCN3CCCCC3)c3ccccc32)cc1.Cl (stereo not drawn),-51.2%
2,O=C(c1ccc(Cl)s1)N1CCCC(N2CCN(c3ccc(F)cc3)CC2)C1 (stereo not drawn),-63.2%
3,COc1ccc(C[C@H]2c3cc(O)c(OC)cc3CC[N+]2(C)[O-])cc1O (stereo partly drawn),16.9%
4,O=C(CN1CCOCC1)NCC(=O)Nc1ccc(Br)cc1C(=O)c1ccccc1,-20%
5,CC1(C)Cc2c(cnn2-c2cccc(F)c2)C(NC(=O)c2ccc(=O)[nH]n2)C1 (stereo not drawn),-61.7%
6,CCOCCCNC(=S)Nc1cc(OCC)c(NC(=O)c2ccco2)cc1OCC,7.7%
7,Cc1ccc(C(=O)N/C(=C\c2cn(S(=O)(=O)N(C)C)c3ccccc23)C(=O)N2CCCC2)cc1,16%
8,CS(=O)(=O)N(CC(=O)Nc1cccc(F)c1)Cc1ccccc1,20.1%
9,O=C(NC(=S)NCc1ccccc1)c1ccc2c(c1)OCO2,2.26%
10,COc1ccc2oc(C(=O)NCc3ccccc3CN3CCCC3)c(C)c2c1,-27.2%
11,c1ccc(Cn2c3ccccc3c3nnc(SCCN4CCCCC4)nc32)cc1,-6.31%
12,CCOC(=O)C(C)Oc1cccc2c(=O)n(CC(=O)N3CCCc4ccccc43)ccc12 (stereo not drawn),15.8%
13,COc1ccccc1C(=O)Nc1ccnn1C1CCN(C2CCSCC2)CC1,-44.5%
14,CCN1CCN(c2ccc(NC(C)=O)cc2Cl)CC1,10.3%
15,CCOCCCn1c(=NC(C)=O)c(C#N)cc2c(=O)n3ccccc3nc21,11.7%
16,O=C(CCC(=O)N1CCOc2ccc(Cl)cc21)NCCCN1CCN(Cc2ccccc2)CC1,-63.7%
17,CCOC(=O)C1CCN(CC(O)COc2ccc(C(C)=O)cc2)CC1.Cl (stereo not drawn),-30.4%
18,CN(C)c1ccc(/C=N/NC(=O)c2ccc3c(c2)OCO3)cc1,1.12%
19,CCNC(=S)N1CCc2ccccc2C1,9.59%
20,COc1ccc(C(=O)Nc2ccnn2C2CCN(CCC(C)c3ccc(C)o3)CC2)cc1 (stereo not drawn),-18%
21,CC(C)[C@@H]1NC(=O)c2cc([N+](=O)[O-])cc(I)c2NCCC[C@@H](C(N)=O)NC(=O)[C@H](CO)NC1=O,8.46%
22,CCN(Cc1ccncc1)C(=O)c1cc(COc2c(F)cccc2F)on1,-8.09%
23,CC1CN(C)C(C)C/C1=N\Oc1ccc([N+](=O)[O-])cc1.Cl (stereo not drawn),-84.5%
24,CSc1ccc(CN2CCN(C(=O)c3ccncc3)CC2)cc1,-0.743%
25,N=c1c(S(=O)(=O)c2ccc(Cl)cc2)cc2c(=O)n3ccccc3nc2n1Cc1ccco1,14%
26,COc1ccc(CN2CCCC(C(=O)c3ccc(Cl)cc3)C2)cc1Cn1cncn1 (stereo not drawn),-59.9%
27,CCCN1CCN(CCCNC(=O)c2cc3c(s2)-c2c(C)cccc2OC3)CC1,-67.5%

row,Compound,"hERG current change (%, negative = inhibition) at 1uM"
1,Cc1ccc(CN2C(=O)CCC2C(=O)NCc2ccccc2Cl)cc1 (stereo not drawn),7.62%
2,Cn1c(=O)n(C)c2cc(S(=O)(=O)NCC(=O)O)ccc21,4.84%
3,Cc1cc(C)nc(-n2nc(C)cc2NC(=O)CN2CCc3ccccc3C2)n1,-26.4%
4,O=C(CCCCCn1c(SCC(=O)c2ccccc2)nc2ccccc2c1=O)NCc1ccco1,14.7%
5,Cc1cc(Br)ccc1NC(=O)CN1C(=O)C2CC=CCC2C1=O (stereo not drawn),2.16%
6,O=C(COc1coc(CN2CCN(c3ccccc3)CC2)cc1=O)Nc1ccccc1,10.3%
7,COc1ccccc1N/C(N)=N/c1nc(C)cc(C)n1,-2.38%
8,CCCn1c(N)c(C(=O)CN(C)CC(=O)Nc2ccc(F)cc2)c(=O)[nH]c1=O,-20%
9,CCCCc1ccc(NC(=O)C(=O)NCCN2CCN(C(=O)c3ccc([N+](=O)[O-])cc3)CC2)cc1,0.387%
10,O=C(CCS(=O)(=O)Cc1ccccc1)N1CCN(c2ccccc2)CC1,-5.53%
11,COc1ccc(CNC(=O)COC(=O)CC2CC3CCC2C3)cc1OC (stereo not drawn),6.66%
12,COc1ccc(N2CCN(CC(O)c3c[nH]c4ccc(OC)cc34)CC2C)cc1 (stereo not drawn),-50.6%
13,COC(=O)c1[nH]c2ccccc2c1NC(=O)CN1CCCCCC1,-3.6%
14,CCN1C(=O)C(CC(=O)Nc2ccc(Cl)cc2)N(NC(=O)c2ccncc2)C1=S (stereo not drawn),12.2%
15,O=C(c1ccc(Cl)cc1)c1cc([N+](=O)[O-])ccc1N1CCOCC1,10.3%
16,CCN(CC)c1ccc(NC(=O)CN2CCN(c3ccccc3F)CC2)cc1,7.06%
17,COc1cc(CN2CCC(Oc3cc(C(=O)NC4CC4)ccc3OC)CC2)cc(OC)c1,-62%
18,Cl.NS(=O)(=O)c1ccc(CCNCc2ccccc2OCc2ccc(Cl)cc2)cc1,-70.5%
19,Cc1cc2oc(=O)cc(CN3CCN(S(=O)(=O)/C=C/c4ccccc4)CC3)c2cc1C,14.5%
20,O=C(NC(CC(=O)N1CCN(c2ccc([N+](=O)[O-])cc2)CC1)c1ccccc1)c1ccccc1Cl (stereo not drawn),-69%
21,COc1ccc(OC)c(C(=O)CSc2nnc(Cc3cccs3)n2CCc2ccccc2)c1,-6.84%
22,O=C(N/N=C/c1cc(Cl)cc([N+](=O)[O-])c1O)C(O)(c1ccccc1)c1ccccc1,-62.4%
23,CCC(C)(C)n1nnnc1C(c1ccc2ncccc2c1)N1CCN2CCCC2C1 (stereo not drawn),8.16%
24,Nc1ccc(O)cc1,10.2%
25,CCC1=Nc2cc(C(=O)NCCCN3CCOCC3)ccc2Sc2ccc(Br)cc21,15.9%
26,CC1CCCC(C)N1CCCNC(=O)CN1C(=O)c2cccnc2Oc2ccc(Cl)cc21 (stereo not drawn),6.15%
27,CCOC(=O)C1CCN(C(=O)CSC2=NCCS2)CC1,8.93%
